We go through 22 molecules from PubChem BioAssay.

A number with no mark means an inactive call. For some of these results: Results with a measured potency or affinity are listed apart. Active and inactive are the calls of the source. Unless noted, no rule for the calls is given here.

Assay [1] is described as follows: antimalarial activity against Dd2 strain (AID 2302;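 active = growth inhibition above 50% at the single 2 µM test dose, taken to imply half-maximal potency below 2 µM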;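 also: 0% = DMSO untreated growth and 100% = chloroquine plus artemisinin killed control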). Conditions: P. falciparum Dd2 in RBCs, LDH growth readout, 72 h; at 2 µM; active compounds read high.
Assay [2] is described as follows: HepG2 cytotoxicity, primary screen, cytotoxicity control for P. falciparum antimalarial project, cell-based, ATP luminescence (AID 2303;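 active = inhibition above 50%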;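 also: 0% = DMSO wells and 100% = digitonin-killed cells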). The settings on record: HepG2 viability, 24-48 h, at 10 µM, active compounds read high.
For assay [3], the target named is L-lactate dehydrogenase (Plasmodium falciparum (isolate CDC / Honduras)) (UniProt Q27743). The assay can be described thus: PfLDH activity inhibition – cell lysate, 3D7 strain, counter-screen for P. falciparum growth inhibition project (AID 2304).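 Also: 0% = vehicle and 100% = reference inhibitor.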 Conditions: P. falciparum 3D7 crude extract, LDH APAD/NBT absorbance; at 2 µM; active compounds read high.
L-lactate dehydrogenase (Plasmodium falciparum (isolate CDC / Honduras)), sequence (Q27743 whole entry, looked up): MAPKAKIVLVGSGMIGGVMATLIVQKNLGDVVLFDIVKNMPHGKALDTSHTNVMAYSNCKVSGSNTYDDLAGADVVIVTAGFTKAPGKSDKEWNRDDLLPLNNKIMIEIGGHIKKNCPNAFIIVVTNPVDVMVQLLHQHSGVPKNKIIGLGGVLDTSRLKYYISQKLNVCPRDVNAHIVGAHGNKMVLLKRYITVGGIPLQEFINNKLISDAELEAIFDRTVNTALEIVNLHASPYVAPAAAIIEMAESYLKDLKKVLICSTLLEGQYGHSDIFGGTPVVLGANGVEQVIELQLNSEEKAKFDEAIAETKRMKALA
Assay [4] can be described thus: inhibition of 3D7 malaria parasite growth – strain 3D7 (AID 2306).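 Also: 0% = DMSO wells and 100% = chloroquine plus artemisinin control wells.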 The settings on record: P. falciparum 3D7 erythrocytic growth, LDH absorbance, 72 h; at 2 µM; active compounds read high.
The target of assay [5] is Calcium-dependent protein kinase 1 (Plasmodium falciparum (isolate 3D7)) (UniProt P62344). The experiment in a line: PfCDPK1 kinase inhibitors, biochemical, TCAMS library (AID 1159585; cut-off not given, nearly all actives have IC50 up to about 0.98 µM;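 also: inhibitors leave more ATP so luminescence rises with inhibition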). The settings on record: recombinant PfCDPK1, Kinase-Glo ATP depletion luminescence. In general terms: Kinase-Glo measures the ATP left after a reaction by luminescence.
Calcium-dependent protein kinase 1 (Plasmodium falciparum (isolate 3D7)), sequence (P62344 whole entry, looked up): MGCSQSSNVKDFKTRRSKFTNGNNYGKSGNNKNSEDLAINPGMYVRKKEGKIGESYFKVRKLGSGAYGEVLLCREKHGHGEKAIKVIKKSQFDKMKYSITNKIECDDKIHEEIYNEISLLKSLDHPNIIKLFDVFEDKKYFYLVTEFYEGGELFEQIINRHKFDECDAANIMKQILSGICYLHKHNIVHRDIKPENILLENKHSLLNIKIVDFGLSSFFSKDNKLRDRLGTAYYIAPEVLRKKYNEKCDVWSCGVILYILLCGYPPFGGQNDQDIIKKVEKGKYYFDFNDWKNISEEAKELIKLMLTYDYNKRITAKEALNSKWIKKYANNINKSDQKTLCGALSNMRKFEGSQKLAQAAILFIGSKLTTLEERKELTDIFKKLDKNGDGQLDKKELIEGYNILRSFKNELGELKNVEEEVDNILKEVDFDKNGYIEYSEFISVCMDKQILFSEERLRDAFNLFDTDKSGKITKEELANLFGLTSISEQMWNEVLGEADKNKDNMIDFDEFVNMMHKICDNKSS
The target in assay [6] is Plasmodium falciparum protein kinase 6 (PK6, PF3D7_1337100) (UniProt Q8IDW1). The assay can be described thus: PfPK6 kinase inhibitors, biochemical, TCAMS library (AID 1159586). Conditions: recombinant PfPK6, Kinase-Glo ATP depletion luminescence.
Plasmodium falciparum protein kinase 6 (PK6, PF3D7_1337100), sequence (Q8IDW1 1-305): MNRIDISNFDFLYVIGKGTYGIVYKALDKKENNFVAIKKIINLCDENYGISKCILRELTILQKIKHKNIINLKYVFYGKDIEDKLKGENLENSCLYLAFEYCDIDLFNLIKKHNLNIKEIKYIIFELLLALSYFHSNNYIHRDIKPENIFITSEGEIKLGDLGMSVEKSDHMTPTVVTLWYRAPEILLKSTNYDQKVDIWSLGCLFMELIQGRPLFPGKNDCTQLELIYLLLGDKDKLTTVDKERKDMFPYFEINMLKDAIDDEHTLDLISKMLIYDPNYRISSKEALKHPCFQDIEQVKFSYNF
For assay [7], the target named is Protein kinase 7 (PK7), Plasmodium falciparum 3D7 (PF3D7_0213400) (UniProt Q7YTF7). The experiment in a line: inhibition of Plasmodium PK7 catalytic activity – biochemical, TCAMS antimalarial set, Kinase-Glo luminescence (AID 1159587). The settings on record: recombinant PfPK7, Kinase-Glo ATP depletion luminescence.
Protein kinase 7 (PK7), Plasmodium falciparum 3D7 (PF3D7_0213400), sequence (Q7YTF7 1-343): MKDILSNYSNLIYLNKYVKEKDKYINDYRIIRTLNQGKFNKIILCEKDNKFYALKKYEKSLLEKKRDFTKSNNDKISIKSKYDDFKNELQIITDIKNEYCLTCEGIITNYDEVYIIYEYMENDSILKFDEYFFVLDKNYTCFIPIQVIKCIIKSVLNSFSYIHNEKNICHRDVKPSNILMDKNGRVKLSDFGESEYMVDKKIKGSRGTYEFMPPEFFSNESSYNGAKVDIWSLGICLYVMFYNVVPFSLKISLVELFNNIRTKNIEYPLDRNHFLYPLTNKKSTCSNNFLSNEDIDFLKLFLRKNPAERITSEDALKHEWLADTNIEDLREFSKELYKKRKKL
The target in assay [8] is Calcium-dependent protein kinase 4 (Plasmodium falciparum (isolate 3D7)) (UniProt Q8IBS5). The experiment in a line: PfCDPK4 kinase inhibitors, biochemical, TCAMS library (AID 1159588; cut-off not given, nearly all actives have IC50 up to about 0.91 µM). The settings on record: recombinant PfCDPK4, Kinase-Glo ATP depletion luminescence.
Calcium-dependent protein kinase 4 (Plasmodium falciparum (isolate 3D7)), sequence (Q8IBS5 whole entry, looked up): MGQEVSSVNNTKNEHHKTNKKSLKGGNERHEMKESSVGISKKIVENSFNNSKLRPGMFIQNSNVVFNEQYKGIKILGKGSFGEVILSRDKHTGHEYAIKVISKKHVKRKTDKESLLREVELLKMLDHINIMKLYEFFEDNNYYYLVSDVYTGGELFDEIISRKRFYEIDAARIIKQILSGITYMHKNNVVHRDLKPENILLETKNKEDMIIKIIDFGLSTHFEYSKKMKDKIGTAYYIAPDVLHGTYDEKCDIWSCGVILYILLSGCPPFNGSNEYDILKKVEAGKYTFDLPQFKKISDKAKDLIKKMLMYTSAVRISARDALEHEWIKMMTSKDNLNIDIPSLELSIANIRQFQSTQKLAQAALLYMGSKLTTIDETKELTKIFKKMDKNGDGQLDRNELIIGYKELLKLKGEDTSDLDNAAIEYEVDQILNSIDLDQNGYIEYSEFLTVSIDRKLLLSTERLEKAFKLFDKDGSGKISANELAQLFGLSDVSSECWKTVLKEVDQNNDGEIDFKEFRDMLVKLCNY

As to `CCS(=O)(=O)c1ccc(OC)c(Nc2nccc(-c3c(-c4cccc(NC(=O)c5c(F)cccc5F)c4)nn4ncccc34)n2)c1`, the growth inhibition in assay [1] was 88% (active); in assay [4], 87% (active). Further, the inhibition is 27% in assay [2] and -5% in assay [3]. For the same molecule, the result in assay [5], in assay [6] and in assay [7] was inactive.
As for `Cc1ccc(Cn2ccc3c4c(N)nc(N)nc4ccc32)cc1`, the inhibition in assay [3] was -6%. Also, the growth inhibition in assay [4] is 99% (active). In addition, the result in assay [5], in assay [6], in assay [7] and in assay [8] was inactive.
As for `O=C(O)CCSc1ncnc2nc[nH]c12`, the figures for the inhibition in assay [2] and in assay [3] were 7% and 6%, respectively. In assay [4], the growth inhibition was 103% (active). Moreover, the outcome in assay [5], in assay [6], in assay [7] and in assay [8] was inactive.
Consider `Cc1[nH]nc2ccc(-c3cc(OC[C@@H](N)Cc4ccccc4)cnc3-c3cc4ccccc4s3)cc12`, for which the growth inhibition was 68% (active) in assay [1] and 99% (active) in assay [4]. The inhibition in assay [2] was 41%; in assay [3] it was -3%. Further, the result in assay [5], in assay [6] and in assay [7] was inactive.
For `CCN(CC)CCNC(=O)c1ccc(N=Cc2c(O)[nH]c3ccc(S(=O)(=O)Cc4c(Cl)cccc4Cl)cc23)cc1`, the growth inhibition in assay [1] was 56% (active); in assay [4] it was 100% (active). The figures for the inhibition in assay [2] and in assay [3] were 25% and 3%, respectively. The result in assay [5], in assay [6] and in assay [7] was inactive.
As to `Cn1cccc1C(=O)Nc1cccc(-c2nn3ccccc3c2-c2ccnc(Nc3ccc4c(c3)OCCO4)n2)c1`, the growth inhibition in assay [1] was 27%; in assay [4] it was 95% (active). Also, the inhibition is 12% in assay [2] and 4% in assay [3]. The result in assay [5], in assay [6] and in assay [7] was inactive.
With `O=c1c2cccnc2sn1-c1ccccc1`, the inhibition in assay [3] was 0%. Further, the result in assay [5], in assay [6], in assay [7] and in assay [8] was inactive.
As to `N=C1SC(=Cc2cn[nH]c2-c2ccc(F)cc2)C(=O)N1c1nccs1`, the inhibition in assay [2] is 28%; in assay [3] it was -3%. Further, in assay [4], the growth inhibition is 91% (active). Further, the outcome in assay [5], in assay [6], in assay [7] and in assay [8] was inactive.
Consider `CNC(=O)c1ccc(/C=C/C(=O)N2CCc3ccc(-c4ccccc4)cc3C2c2cccc(C(F)(F)F)c2)cc1` (stereo unspecified), for which the inhibition in assay [2] was 9%; in assay [3], 5%. Also, the growth inhibition in assay [4] was 91% (active). The result in assay [5], in assay [6], in assay [7] and in assay [8] was inactive.
On to `O=C(Cc1ccc(Nc2nccc(Nc3cccc4[nH]ncc34)n2)cc1)Nc1ccc(C(F)(F)F)cc1`, for which the growth inhibition is 69% (active) in assay [1] and 100% (active) in assay [4]. For the same molecule, the results for the inhibition in assay [2] and in assay [3] were 12% and -6%, respectively. Further, the outcome in assay [5], in assay [7] and in assay [8] was inactive.
`CCN(CC)CCNc1nccc(N(C)c2ccc(NC(=O)Nc3cc(C(F)(F)F)ccc3F)cc2)n1`: the growth inhibition in assay [1] is 25%; in assay [4] it was 97% (active). The results for the inhibition in assay [2] and in assay [3] were 74% (active) and 1%, respectively. Further, the result in assay [5], in assay [7] and in assay [8] was inactive.
On to `Cn1nc(-c2ccc(NC(=O)Nc3ccc4ccccc4c3)c(F)c2)c2cnc(NCCN3CCOCC3)nc21`, for which the figures for the growth inhibition in assay [1] and in assay [4] were 3% and 93% (active), respectively. In addition, the inhibition in assay [2] was 62% (active); in assay [3], 1%. The result in assay [5], in assay [7] and in assay [8] was inactive.
In the case of `C(=N\Nc1nccc2sc(-c3ccccc3)cc12)/c1cccnc1`, the growth inhibition in assay [1] is 10%; in assay [4], 97% (active). In addition, the results for the inhibition in assay [2] and in assay [3] were -9% and 8%, respectively. Moreover, the outcome in assay [5], in assay [7] and in assay [8] was inactive.
`Cc1cc(Nc2nc(Nc3cccc(Cl)c3)nc3ccccc23)n[nH]1`: the growth inhibition in assay [1] was 95% (active); in assay [4], 103% (active). Also, the inhibition is 9% in assay [2] and -2% in assay [3]. In addition, the result in assay [5], in assay [7] and in assay [8] was inactive.
`Cc1ccc(S(=O)(=O)Nc2ccc(Nc3nccc(Nc4cccc5[nH]ncc45)n3)cc2)cc1`: the figures for the growth inhibition in assay [1] and in assay [4] were 5% and 90% (active), respectively. Moreover, the inhibition is 57% (active) in assay [2] and 6% in assay [3]. In addition, the outcome in assay [5], in assay [7] and in assay [8] was inactive.
Regarding `CC(C)(CNCc1ccc(F)c(F)c1)c1nc(-c2ccc(Cl)c(O)c2)c(-c2ccncc2)[nH]1`, the growth inhibition was 89% (active) in assay [1] and 102% (active) in assay [4]. Also, the inhibition in assay [2] was 74% (active); in assay [3], 2%. For the same molecule, the outcome in assay [6], in assay [7] and in assay [8] was inactive.
As for `CN(C)CC(O)COc1ccc(Nc2ncc([N+](=O)[O-])c(Nc3ccccc3O)n2)cc1` (stereo unspecified), the growth inhibition was 20% in assay [1] and 100% (active) in assay [4]. Besides, the inhibition in assay [2] is 47%; in assay [3], -4%. Further, the outcome in assay [5], in assay [7] and in assay [8] was inactive.
On to `COc1c(CN2CCCC2)cccc1-c1cc2c(-c3ccc(C(=O)O)c(C(C)C)c3)ccnc2[nH]1`, for which the values for the growth inhibition in assay [1] and in assay [4] were 98% (active) and 99% (active), respectively. The inhibition is 56% (active) in assay [2] and -1% in assay [3]. The result in assay [5], in assay [7] and in assay [8] was inactive.
As to `C#CCNC(=O)c1ccc(-c2ccnc(Nc3cccc(CCCN4CCOCC4)c3)n2)s1`, the growth inhibition is 45% in assay [1] and 82% (active) in assay [4]. Moreover, the inhibition in assay [2] is 54% (active); in assay [3], -4%. Moreover, the result in assay [5], in assay [7] and in assay [8] was inactive.
Take `CC(=O)c1ccc(NC(=O)Nc2ccc(N(C)c3ccnc(Nc4cccc(CS(C)(=O)=O)c4)n3)cc2)cc1`: the growth inhibition in assay [1] was 98% (active); in assay [4], 100% (active). Besides, the values for the inhibition in assay [2] and in assay [3] were 86% (active) and -1%, respectively. Moreover, the outcome in assay [5], in assay [7] and in assay [8] was inactive.
As to `CS(=O)(=O)Cc1ccc(Nc2ncc(Cl)c(Nc3cccnc3C(N)=O)n2)cc1`, the growth inhibition in assay [1] and in assay [4] was 97% (active) throughout. Moreover, the inhibition is 54% (active) in assay [2] and -4% in assay [3]. Also, the outcome in assay [5], in assay [7] and in assay [8] was inactive.
For the molecule `CCn1c(-c2nonc2N)nc2c(-c3ccc(CO)o3)ncc(OCCCN)c21`, the results for the growth inhibition in assay [1] and in assay [4] were 97% (active) and 93% (active), respectively. Moreover, the inhibition was -12% in assay [2] and -3% in assay [3]. Besides, the outcome in assay [6], in assay [7] and in assay [8] was inactive.

As usually defined, the inhibition is the change of the read-out against control, counted positive when it falls.
